Screen size: about 410,000 compounds; about 2,400 (0.59%) were called active. The list comes from a sample in which actives are over-represented; it also holds similar structures and randomly drawn compounds. A number with no mark means an inactive call. Cut-off read from the data, not from the text of the source: active = max activation above about 30%; inactive = the rest.
target: D(3) dopamine receptor (Homo sapiens) (UniProt P35462); assay: qHTS of D3 Dopamine Receptor Agonist: qHTS; settings: D3R DiscoveRx beta-arrestin cells, luminescence, 90 min; hits give high values; note: 0% is about no effect
Text: D3 DARs represent a very important target for the treatment of several neuropsychiatric disorders. Indeed, one of the most promising therapeutic applications for the D3 DAR is in the area of addiction and related disorders. […] These findings have been observed with a number of addictive substances including cocaine, amphetamine, nicotine, and alcohol. […] Antagonism of the D3 DAR may also be therapeutic in the treatment of schizophrenia or psychosis. […] Since the D3 DAR is expressed in areas of the CNS associated with the control of mood and emotion, it has been hypothesized that selective antagonism of the D3 DAR may be effective in treating psychosis without inducing the motor side effects typically seen with D2 DAR antagonists.
This part of the project aims to discover novel agonist.
NIH Chemical Genomics Center [NCGC]
NIH Molecular Libraries Probe Centers Network [MLPCN]
Assay Submitter (PI): David Sibley, NINDS
Freshly passaged cells are plated in 1536 well white, solid bottom plates at a density of 1500 cells/well in 3microl of complete media. After an overnight incubation at 37 degrees C in 5% CO2, cells are loaded with 23nl of test compound from the compound library (as well as dopamine controls) using a 1536 pintool and incubated at 37 degrees C for 90 minutes. Two microliters of DiscoveRx reagent is then added to all cells, and they are incubated for an additional 30 - 60 minutes at room temperature. Following incubation, luminescence is measured on a ViewLux CCD-based luminometer reader using a 20 sec exposure time.

Sequence of D(3) dopamine receptor (Homo sapiens) (P35462 whole entry, looked up): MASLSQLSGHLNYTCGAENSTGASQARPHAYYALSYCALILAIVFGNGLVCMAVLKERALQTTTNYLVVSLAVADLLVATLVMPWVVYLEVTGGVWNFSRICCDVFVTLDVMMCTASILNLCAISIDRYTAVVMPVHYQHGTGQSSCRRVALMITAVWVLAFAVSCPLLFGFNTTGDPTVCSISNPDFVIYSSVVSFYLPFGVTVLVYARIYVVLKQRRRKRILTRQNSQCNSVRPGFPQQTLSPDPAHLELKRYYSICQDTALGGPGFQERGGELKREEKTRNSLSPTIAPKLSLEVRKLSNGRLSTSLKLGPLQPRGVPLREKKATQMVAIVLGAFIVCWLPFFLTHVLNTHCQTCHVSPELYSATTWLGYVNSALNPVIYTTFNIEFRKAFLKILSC

Row | Structure (SMILES) | max activation
1 | COc1ccc(N2CCN(S(=O)(=O)c3ccc(-c4coc(C)n4)cc3)CC2)cc1 | 1.53%
2 | COc1ccc(C(=O)c2oc3ccccc3c2NC(=O)COc2cccc(C)c2)cc1 | -8.79%
3 | C/C(CC(=O)NCc1ccc(Cl)cc1)=N\NC(=O)COc1ccc(C)cc1Br | -14.3%
4 | Cc1ccc(S(=O)(=O)N2CCCc3cc(NS(=O)(=O)c4cc(C)ccc4C)ccc32)cc1 | 7.92%
5 | O=C(CN1CCN(c2ncccn2)CC1)Nc1ccccc1C(F)(F)F | 5.01%
6 | COc1ccc(NC(C)=O)cc1NC(=O)CN1CCN(C2c3ccccc3-c3ccccc32)CC1 | 46.6% (active)
7 | O=C(COC(=O)c1cc(=O)[nH]c2ccccc12)NCc1cccc(Cl)c1 | 3.7%
8 | Cc1ccc(NC(=O)C2CCN(S(=O)(=O)c3cc(-c4noc(C)n4)ccc3C)CC2)c(C)c1 | -12.1%
9 | CCOc1ccc(OCC)c(-c2c(=O)n(OCc3ccc(Cl)cc3)c3ccccc3[n+]2[O-])c1 | 39.5% (active)
10 | N#Cc1ccc(-c2ccc(F)cc2)nc1Sc1ccccc1 | 5.43%
11 | CC(=O)Nc1ccc(NC(=O)C2CCCN(S(=O)(=O)c3ccc4c(c3)CCCC(=O)N4)C2)cc1 (centres undefined) | 6.84%
12 | CCc1ccc(NC(=O)CN2CCC(C(=O)c3ccc(OC)cc3)CC2)cc1 | -15.3%
13 | CCCCn1c(SCC(=O)NCC2CCCO2)nc2ccc(N3CCOCC3)cc2c1=O (centres undefined) | 33% (active)
14 | C=C1C(=C/C=C2\CCC[C@]3(C)[C@@H]([C@H](C)CCCC(C)(C)O)CC[C@@H]23)C[C@@H](O)C[C@@H]1O | 31.6% (active)
15 | COc1ccc(-c2nc3c(s2)CCc2onc(-c4ccc(Br)cc4)c2-3)cc1 | 31.5% (active)
16 | Cc1cccc(N2CCN(C(=O)c3ccc4c(c3)CCN4S(=O)(=O)c3ccccc3)CC2)c1C | -0.325%
17 | CCOc1ccc(NC(=O)C/C(C)=N/NC(=O)Cc2cccs2)cc1 | 5.68%
18 | O=S(=O)(NCCS(=O)(=O)N1CCN(c2ccccc2)CC1)c1ccc(Cl)cc1 | 0.296%
19 | COc1ccc(S(=O)(=O)NCc2cccn2Cc2cccc(C)c2)cc1Cl | -14.5%
20 | Cc1ccc(-c2nc(COC(=O)c3c(C)noc3C)cs2)cc1 | 32.5% (active)
21 | Cc1ccc(CNC(=O)c2cccc3c2C(=O)c2ccc(N4CCC(C)CC4)cc2S3(=O)=O)cc1 | 54.8% (active)
22 | CCOC(=O)c1cnc(SCC(=O)Nc2cccc(OC)c2)nc1N | 6.65%
23 | CNCC(O)c1ccc(O)c(O)c1 (centres undefined) | 137% (active)

Row | Structure (SMILES) | max activation
24 | CCOC(=O)[C@H](CCc1ccccc1)N[C@@H](C)C(=O)N1CC2(C[C@H]1C(=O)O)SCCS2 | -2.59%
25 | Cn1c(=O)sc2cc(NS(=O)(=O)c3ccc(C(C)(C)C)cc3)ccc21 | -11%
26 | COc1cccc(C(=O)Nc2ccc3oc(-c4ccc5ccccc5c4)nc3c2)c1 | 15.1%
27 | COc1ccc(-c2cn3c(n2)sc2cc(C(=O)Nc4ccccc4F)ccc23)cc1 | 35.4% (active)
28 | CCCn1nc(C(=O)NNC(=O)CSCC(=O)Nc2cc(C)on2)c2ccccc2c1=O | -7.71%
29 | CCC(C)[C@@H](N)C(=O)O (some centres undefined) | 1.21%
30 | CC1CCCCN1CC(=O)N1CCCc2c1c(=O)oc1ccc(OCc3ccccc3)cc21 (centres undefined) | -16.2%
31 | COc1cccc(CNC(=O)CN2C(=O)CCc3cc(S(=O)(=O)N4CCOCC4)ccc32)c1 | 7.79%
32 | CCN=C1S/C(=C\c2cc(Br)ccc2OCC(=O)OCC)C(=O)N1CC | 5.26%
33 | CCc1ccc(OCC(O)CN2CCN(CCO)CC2)cc1 (centres undefined) | -6.12%
34 | CCN1CCN(C(=O)c2ccc(CN(c3ccc(C)c(C)c3)S(C)(=O)=O)cc2)CC1 | -12.8%
35 | COc1cc(OC)c(C(=O)NNC(=O)c2ccc(NS(=O)(=O)c3cccs3)cc2)cc1OC | 2.22%
36 | Cc1ccc(CSc2oc(-c3cccs3)nc2S(=O)(=O)c2ccc(C)cc2)cc1 | 6.03%
37 | Cc1noc(C)c1C(=O)NCCc1ccc(S(N)(=O)=O)cc1 | 4.23%
38 | CCOc1ccc(Nc2nc(Cc3nnc(SCC(=O)c4ccc(C)cc4)o3)cs2)cc1 | 22.4%
39 | COc1ccc(CNC(=O)CCc2c(C)nn(-c3ccc(N4CCCC4)nn3)c2C)cc1 | 9.29%
40 | CC1(C)S[C@@H]2[C@H](NC(=O)COc3ccccc3)C(=O)N2C1C(=O)OCc1ccccc1 (some centres undefined) | -3.7%
41 | CCc1ccc(S(=O)(=O)c2nnn3c2nc(N2CCN(CC)CC2)c2sccc23)cc1 | 5.12%
42 | COc1cccc(C2=CC(=O)C[C@H](c3ccc(OC)c(OC)c3)C2)c1 | -0.655%
43 | COc1ccc(NC(=O)CSc2nc3ncccc3[nH]2)c(OC)c1 | -5.62%
44 | C=C1CC[C@H](O)CC1=C/C=C1\CCC[C@]2(C)[C@@H]([C@H](C)/C=C/[C@H](C)C(C)C)CC[C@@H]12 | 14.3%
45 | COc1ccc(CCNC(=O)COc2cc(C)cc3oc(=O)c(C)c(C)c23)cc1OC | 42.4% (active)
46 | COc1ccc(-c2nc3n(c2Br)CCC3)cc1 | 8%

Row | Structure (SMILES) | max activation
47 | COc1cc(SC#N)ccc1N=Cc1c(C)[nH]n(-c2ccc(C)cc2)c1=O | 37.3% (active)
48 | Cc1cc(/C=C2/SC(=O)N(CC(=O)OC(C)C)C2=O)c(C)n1C | 30.2% (active)
49 | CCOc1cccc2sc(N3CCN(C(=O)C4CC4)CC3)nc12 | -4.91%
50 | COCCCNC(=O)CSc1nc2ccc(N3CCOCC3)cc2c(=O)n1CCc1ccccc1 | -3.98%
51 | COc1ccc(C(=O)COC(=O)c2c(C)noc2C)cc1Cl | -4.54%
52 | O=C(Nc1cc(Br)ccc1F)c1nc[nH]c1C(=O)NCc1ccccc1 | -7.03%
53 | O=C(c1ccco1)n1nc(-c2ccc(Cl)cc2)nc1NCc1ccccc1 | -9.35%
54 | COc1ccccc1N1CCN(c2ncnc3onc(-c4cccc(Cl)c4)c23)CC1 | 7.08%
55 | COc1ccc(CNC(=O)C(C)NCc2ccccc2Cl)cc1 (centres undefined) | -7.27%
56 | COC(=O)c1cc(NC(=O)CC2C(=O)NCCN2C(=O)c2ccc(F)cc2)cc(C(=O)OC)c1 (centres undefined) | 5.37%
57 | CC(C)(C)OC(=O)N1CCC(c2c(C(=O)NCCc3ccsc3)cnn2-c2ccc(F)cc2F)CC1 | 6.51%
58 | CCN1CCN(CCCNC(=O)c2ccc3c(c2)sc2nc(-c4ccc(OC)cc4)cn23)CC1 | -6.77%
59 | CSc1nc(-c2ccco2)nn1C(=O)c1ccccc1Cl | 32.7% (active)
60 | COc1cc2c(-c3ccc4c(c3)OCO4)c(-c3ccsc3)oc(=O)c2cc1OC | 30.4% (active)
61 | CCc1cc2c(N3CCN(c4nnc(CC)s4)CC3)ncnc2s1 | 13.8%
62 | COc1ccc(NC(=O)CSc2nc3ccccc3[nH]2)cc1 | 0.0768%
63 | Cc1ccc(OC(=O)CSc2nnc(-c3cccs3)o2)cc1 | 7.3%
64 | Cc1cnc(CN(C)C(=O)CC2C(=O)NCCN2Cc2cccc(F)c2F)[nH]1 (centres undefined) | 4.65%
65 | O=C(CSc1nc2ccccc2c(=O)[nH]1)Nc1nc(-c2ccc(Br)cc2)cs1 | 37.7% (active)
66 | Cc1ccc(C(=O)Nc2cc3c(cc2N2CCCC2)n(C)c(=O)c(=O)n3C)cc1 | -5.76%
67 | COc1ccccc1CNS(=O)(=O)c1ccc2c(c1)NC(=O)CS2 | 5.98%
68 | Cc1ccc2c(=O)c(C(=O)c3ccc(F)cc3)cn(CC(=O)NC3CCCCC3)c2n1 | -2.6%
69 | CCCC(=O)Nc1ccc(NC(=O)c2sc3ccccc3c2Cl)cc1 | -7.19%

Row | Structure (SMILES) | max activation
70 | Cc1cc2nc(-c3ccc(NC(=O)c4cccnc4)cc3)oc2cc1C | 32.8% (active)
71 | COc1cc(NS(=O)(=O)c2ccc3c(c2)OCC(C(=O)N2CCCC2)O3)cc(OC)c1 (centres undefined) | 19.5%
72 | Nc1ccccc1SC(C[N+](=O)[O-])c1ccccc1 (centres undefined) | 0.396%
73 | CN(C)CCc1c[nH]c2ccc(Cn3cncn3)cc12 | -8.71%
74 | CC(C)c1ccc(NC(=O)CN(C)S(=O)(=O)c2ccc3c(c2)c(=O)n(C)c(=O)n3C)cc1 | 0.167%
75 | CCCCn1nc(C(=O)OCC(=O)Nc2sccc2C(N)=O)c2ccccc2c1=O | 39.2% (active)
76 | COc1cccc(C(=O)N(Cc2cccc(Cl)c2)Cc2ccco2)c1 | -11.4%
77 | CN(CC(=O)Nc1ccccc1F)S(=O)(=O)c1ccc2c(c1)c(=O)n(C)c(=O)n2C | 47.6% (active)
78 | Cc1ccc(NS(=O)(=O)c2ccc3c(c2)CC(=O)N3)cc1Cl | -10.2%
79 | CCc1ccc(CNCc2c(C(=O)O)n(Cc3ccc(F)cc3Cl)c3cc(OC)ccc23)cc1 | -22.5%
80 | CCOc1ccccc1N(CC)C(=O)c1cc2ccc3cccnc3c2[nH]1 | 8.81%
81 | CCCc1c2oc(C(=O)O)cc(=O)c2cc2c(=O)cc(C(=O)O)n(CC)c12 | -9.91%
82 | CC1CCCN(c2csc3ccc(F)cc3c2=O)C1 (centres undefined) | 5.02%
83 | NNc1nnc(NN)c2ccccc12 | -0.65%
84 | N#CC(C(=O)c1ccc(S(=O)(=O)N2CCCCCC2)cc1)c1nc2ccccc2[nH]1 (centres undefined) | 24%
85 | CCC(=O)N1CCC(C(N)=O)(N2CCCCC2)CC1 | 1.17%
86 | CCC1(C)CC(=O)NC1=O (centres undefined) | -5.68%
87 | Cc1cccc(N2CCN(C(=O)CCn3c(=O)c4cccn4c4cccnc43)CC2C)c1 (centres undefined) | 14.9%
88 | Cc1ccccc1OCC(=O)Nc1c(C(=O)Nc2ccccc2F)oc2ccccc12 | -10.6%
89 | CCCC(=O)Nc1ccc2oc(-c3ccc(O)c(Br)c3)nc2c1 | 6.09%

— PubChem BioAssay AID652048 (National Center for Advancing Translational Sciences (NCATS), 2013)
